Compounds with a hit are over-represented: about 4.2% of the library has one in this group of screens.
RecA splice inh: Mtb RecA intein splicing inhibitors, primary screen, biochemical, fluorescence, HTS; Protein RecA (Mycobacterium tuberculosis (strain ATCC 25618 / H37Rv)), P9WHJ3; cell-free RecA intein splicing; inhibition, % (concentration not given with the values); 0.75% of 290,000 active; AID 2221, 2009; in the data active = inhibition above about 30%; inconclusive = no clear call, values can overlap the other calls;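 also: 0% = vehicle wells and 100% = reference inhibitor control wells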
GDH-TPI counter-1: GDH-TPI coupling enzyme inhibitors, primary screen, artefact control for M. tuberculosis FBA inhibitor project, biochemical, absorbance, full deck; 1.2% of 360,000 active; AID 588335, 2011; inhibition, % at 4.8 µM; GDH-TPI coupled enzyme counterscreen, NADH absorbance; in the data active = inhibition above about 30%;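 also: 0% = DMSO wells and 100% = wells lacking the enzyme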
CCHF vOTU inh: CCHFV vOTU protease inhibitors, primary screen, biochemical, Pep-AMC substrate, fluorescence | Crimean-Congo hemorrhagic fever virus L polyprotein viral ovarian tumor (vOTU) protease … | inhibition, % at 11.5 µM | 0.55% of 370,000 active | AID 651958, 2012; in the data active = inhibition above about 30%; also: 0% = vehicle wells with enzyme and 100% = no enzyme wells
Mtb betalactam: beta-lactam sensitization of Mtb H37Rv, H37Rv. 0.27% of 330,000 active. inhibition, % at 25 µM. M. tuberculosis H37Rv growth with meropenem, percent inhibition; call rule not given here;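 also: growth measured after seven days incubation then overnight dye step; 0% = bacteria only wells and 100% = bacteria with antibiotic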
Mtb FBA inh: Mtb FBA enzyme inhibitors, primary screen, biochemical, fluorescence, strain H37Rv; Fructose-bisphosphate aldolase (Mycobacterium tuberculosis (strain ATCC 25618 / H37Rv)), …; purified M. tuberculosis FBA, fluorescence read-out; inhibition, % at 1 µM; 2.3% of 360,000 active; AID 588726, 2011;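 also: 0% = vehicle and 100% = reference inhibitor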
Mtb FBA confirm: M. tuberculosis aldolase blockers, biochemical, fluorescence, strain H37Rv, confirmation; shares compounds with Mtb FBA inh; purified M. tuberculosis FBA, fluorescence read-out; inhibition, % at 1 µM; 78% of 5,600 active; AID 651616, 2012;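 also: 0% = vehicle wells and 100% = reference inhibitor wells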
GDH-TPI counter-2: GDH-TPI coupling enzyme inhibitors, artefact control for M. tuberculosis FBA inhibitor project, biochemical, fluorescence, high throughput | shares compounds with Mtb FBA inh | 81% of 5,600 active | GDH-TPI coupled enzyme counterscreen | inhibition, % at 1 µM; in the data active = inhibition above about 10%
Starred values were filed as active, the others as inactive. Rule as the data show it, unless noted: active = inhibition above about 27%; inactive = the rest.

CCN1CCN(c2cc3c(nn2)Oc2ccccc2N3C)CC1 was read as RecA splice inh 0, GDH-TPI counter-1 8, CCHF vOTU inh -140, Mtb betalactam 2, Mtb FBA inh 73*, Mtb FBA confirm 5 and GDH-TPI counter-2 -5.
CS(=O)(=O)c1cccc(C(=O)OCC(=O)NC(=O)Nc2ccccc2F)c1 was read as GDH-TPI counter-1 2, CCHF vOTU inh 6, Mtb betalactam 0 and Mtb FBA inh -1.
Screening Cc1ccc2nc(-c3ccc(O)cc3)oc2c1 returned GDH-TPI counter-1 4, CCHF vOTU inh -12, Mtb betalactam 2, Mtb FBA inh 66*, Mtb FBA confirm 68* and GDH-TPI counter-2 46*.
Cc1cc(Br)ccc1OCCCN1CCC(C(O)(c2ccccc2)c2ccccc2)CC1 was read as CCHF vOTU inh 8.
`N#Cc1ccc(-c2nc3ccc(Cl)cn3c2Cc2cccc(Cl)c2)cc1` gave CCHF vOTU inh 2 and Mtb FBA inh 16.
Screening Cc1[nH]nc2c1C(c1ccc(F)cc1)C1=C(CC(C)(C)CC1=O)N2 (stereo unspecified) returned RecA splice inh -1, GDH-TPI counter-1 6, CCHF vOTU inh -17, Mtb betalactam -8, Mtb FBA inh 34*, Mtb FBA confirm 56* and GDH-TPI counter-2 43*.
For Cc1ccc(/C=C\c2nccc3c2[nH]c2ccccc23)cc1 the results were RecA splice inh -10, GDH-TPI counter-1 1, CCHF vOTU inh -16, Mtb betalactam 96, Mtb FBA inh 86*, Mtb FBA confirm 174* and GDH-TPI counter-2 135*.
For CCNC(=O)OCCN1C(=O)CCC12CCC(c1ccc(Cl)cc1)CC2 (stereo unspecified) the results were CCHF vOTU inh 2.
O=S1(=O)CC(N2CC=CC2)CN1Cc1cn(Cc2ccc(F)cc2)nn1 (stereo unspecified) was read as CCHF vOTU inh 12.
For COCCCn1c(=N)c(C(=O)NCc2ccc3c(c2)OCO3)cc2c(=O)n3cccc(C)c3nc21 the results were GDH-TPI counter-1 4, CCHF vOTU inh 4 and Mtb FBA inh -2.
`Cn1c(=O)cc(Nc2ccccc2)[nH]c1=O` gave RecA splice inh -1, GDH-TPI counter-1 -2, CCHF vOTU inh -11, Mtb betalactam -1 and Mtb FBA inh 0.
For CN1CCN(c2ccc(CNC(=O)C3(C)Cc4c(-c5ccc(C(N)=O)cc5)ccnc4O3)cc2)CC1 (stereo unspecified) the results were GDH-TPI counter-1 -2, CCHF vOTU inh -7 and Mtb FBA inh -3.
`O=C(Nc1nnc2n1CCS2)c1ccc(Br)o1` gave RecA splice inh -3, GDH-TPI counter-1 -8, CCHF vOTU inh 3, Mtb betalactam 67, Mtb FBA inh 105*, Mtb FBA confirm 127* and GDH-TPI counter-2 76*.
c1ccc(-c2cc3ccccc3[nH]2)cc1 was read as RecA splice inh 1, GDH-TPI counter-1 5, CCHF vOTU inh -2, Mtb betalactam 100, Mtb FBA inh 60*, Mtb FBA confirm 114* and GDH-TPI counter-2 93*.
Screening CCOC(=O)N1CCN(c2nc3ccccn3c(=O)c2C=O)CC1 returned RecA splice inh 2, GDH-TPI counter-1 12, CCHF vOTU inh 8, Mtb betalactam inconclusive and Mtb FBA inh 2.
For COc1ccc(C(=O)Oc2ccc3ccc(=O)oc3c2)cc1OC the results were RecA splice inh -6, GDH-TPI counter-1 7, CCHF vOTU inh -44, Mtb betalactam 25, Mtb FBA inh 41*, Mtb FBA confirm 147* and GDH-TPI counter-2 107*.
For Cc1c(C)c2ccc(OCC(=O)N3CC[C@@]4(O)CCCC[C@H]4C3)c(C)c2oc1=O the results were RecA splice inh -4, GDH-TPI counter-1 4, CCHF vOTU inh -14, Mtb betalactam -9, Mtb FBA inh 36*, Mtb FBA confirm 104* and GDH-TPI counter-2 92*.
